Source: PubChem BioAssay (The Scripps Research Institute Molecular Screening Center)
CHO-K1 Ca antag: counter-screen for M1 antagonists: effect in parental CHO-K1 cells | inhibition, % at 3 µM | AID 602250 | ATP-induced calcium, Fluo-8 fluorescence | 0.6% of 360,000 active;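 active = inhibition above a per-plate cutoff, the plate's mean sample inhibition plus 3 SD, cut at about 24% in these data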
CHRM1 PAM: human M1 muscarinic receptor positive allosteric modulators, primary screen, CHO-K1 cells, Fluo-8 calcium fluorescence, 1536-well | AID 588819, 2011 | Muscarinic acetylcholine receptor M1 (Homo sapiens), P11229 | activation, % at 3 µM | CHO-K1 hM1, ACh EC20; 0% = ACh EC20, 100% = maximal ACh | 0.088% of 360,000 active; in the data active = activation above about 19%, passing the limit was not always enough
Target sequence (P11229 whole entry, looked up): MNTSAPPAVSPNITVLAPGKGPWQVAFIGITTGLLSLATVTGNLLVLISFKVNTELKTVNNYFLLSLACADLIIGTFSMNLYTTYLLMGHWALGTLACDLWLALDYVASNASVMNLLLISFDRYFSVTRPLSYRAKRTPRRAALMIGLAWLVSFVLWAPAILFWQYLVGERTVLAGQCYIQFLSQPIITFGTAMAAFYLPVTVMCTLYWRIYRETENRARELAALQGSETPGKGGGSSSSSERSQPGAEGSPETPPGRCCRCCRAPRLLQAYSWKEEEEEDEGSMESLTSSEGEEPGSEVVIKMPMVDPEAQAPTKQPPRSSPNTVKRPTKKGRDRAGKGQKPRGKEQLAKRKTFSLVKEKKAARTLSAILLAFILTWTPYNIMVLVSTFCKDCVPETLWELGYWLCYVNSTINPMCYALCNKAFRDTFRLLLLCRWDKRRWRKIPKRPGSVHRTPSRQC
CHRM1 antagonist: human M1 muscarinic receptor antagonists, primary screen, CHO-K1 cells, Fluo-8 calcium fluorescence, 1536-well | Muscarinic acetylcholine receptor M1 (Homo sapiens), P11229 | CHO-K1 hM1, ACh EC80 antagonist | inhibition, % at 3 µM | 1.3% of 360,000 active | AID 588852, 2011;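 active = percent inhibition above its own plate's cutoff, namely the mean of that plate's compound wells plus 3 SD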;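 also: peak over basal fluorescence ratio during 140 s after agonist addition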
CHO-K1 Ca ag: counter-screen for M1 agonists: effect in parental CHO-K1 cells; Fluo-8 calcium fluorescence; scaled to maximal ATP response, vehicle zero; activation, % at 3 µM; 0.48% of 360,000 active; AID 602248, 2012; in the data active = activation above about 15%;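 also: untransfected CHO-K1 host cells lacking M1 receptor as counterscreen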
CHRM1 agonist: human M1 muscarinic receptor agonists, primary screen, Fluo-8 calcium fluorescence, CHO-K1 cells, HTS. Muscarinic acetylcholine receptor M1 (Homo sapiens), P11229. CHO-K1 hM1, agonist mode; 0% DMSO, 100% acetylcholine EC100. activation, % at 3 µM. 0.33% of 360,000 active;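 active = activation above the run's mean compound activation plus 3 SD, cut at about 16% in these data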;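 also: peak over basal fluorescence ratio within a 140 s kinetic read after compound addition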
CHO-K1 Ca PAM: nonselective calcium activators in parental CHO-K1 cells, primary screen, counter-screen for M1 PAM project, cell-based, Fluo-8 calcium fluorescence, full deck, 1536-well; ATP EC20; 0% at ATP EC20, 100% at ATP max; activation, % at 3 µM; 0.02% of 360,000 active;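 active = activation above the run cutoff, the mean activation of all test compounds plus 3 SD, cut at about 40% in these data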;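 also: peak over basal fluorescence ratio in a 140 s read after ATP addition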
A number is an active result; i = inactive; ! = repeats disagree. Rows were chosen to be rich in hits. Some 2.3% of all compounds tested hit in one or more screens of this group.

SMILES | CHO-K1 Ca antag | CHRM1 PAM | CHRM1 antagonist | CHO-K1 Ca ag | CHRM1 agonist | CHO-K1 Ca PAM
COC(=O)c1ccc(NC(=S)NC2CC3CCC2C3)cc1 (centres undefined) | i | i | i | 16 | i | i
CSCC(=O)N1CCc2ccc(NC(=O)c3ccccc3Cl)cc2C1 | i | i | i | i | i | i
CN(C)S(=O)(=O)c1ccc(C(=O)Nc2ccc(CN3CCCC3)cc2)cc1 | i | i | 41 | i | i | i
O=C(Nc1ccc(F)cc1)c1ccc(C(=O)N2CCCC(O)C2)cc1 (centres undefined) | i | i | i | i | i | i
Cc1csc2c(N3CCN(C(=S)Nc4ccc(C(F)(F)F)cc4)CC3)ncnc12 | 27.8 | i | i | i | i | i
CC(CCC(C)C(C)(C)C)[C@@H]1CC[C@H]2C3C[C@H](OS(O)(=S)=S)[C@H]4C[C@H](OS(O)(=S)=S)[C@@H](OS(O)(=S)=S)C[C@]4(C)[C@H]3CC[C@]12C (some centres undefined) (tested in a mixture with another compound) | i | i | i | 24 | 37 | 46
CCC(=O)N(Cc1cc(=O)[nH]c2ccccc12)c1ccccc1 | i | i | 31 | i | i | i
Cc1ccc(C)c(C(=O)COC(=O)C(C)N2C(=O)C3C4CCC(C4)C3C2=O)c1 (centres undefined) | i | i | i | i | i | i
CN(C)CCCOC(=O)N1c2ccccc2C=Cc2ccccc21 | i | i | 95 | i | i | i
O=C(Nc1nnc(SCC(=O)N2CCCCC2)s1)c1c(F)cccc1F | i | 28.3 | i | i | i | i
CCOC(=O)Cc1csc(NC(=O)Nc2cccc(Cl)c2)n1 | i | i | i | i | i | i
CC(Oc1ccccc1F)C(=O)Nc1ccc2ccccc2c1 (centres undefined) | i | i | i | i | i | i
O=C(Nc1ccc(N2CCN(C(=O)c3ccccc3)CC2)cc1)c1ccc2c(c1)OCCO2 | i | i | i | 16 | i | i
COc1cccc(CC2(CO)CCN(S(=O)(=O)N(C)C)CC2)c1 | i | i | i | i | i | i
COc1ccccc1C(CNC(=O)C(C)(C)Oc1ccc(Cl)cc1)N1CCCC1 (centres undefined) | i | i | 89.2 | i | i | i
Cc1ccc(C)c(OCCn2cc(C(=O)O)c3ccccc32)c1 | i | i | i | i | i | i
CCCCNC(=O)C1(C)CCN1C(=O)c1cccc(OC(F)(F)F)c1 (centres undefined) | i | i | i | i | i | i
O=C(NC(=S)Nc1cccc2cc(O)ccc12)c1ccco1 | i | i | i | 30.9 | i | i
Cc1cc(Cl)ccc1NC(=O)/N=C1/NC(=O)CS1 | i | i | i | i | i | i
Cc1ccsc1C(=O)OCC(=O)N1C(C)CCCC1C (centres undefined) | i | i | i | i | i | i
CCN1CCN(S(=O)(=O)c2ccc(S(=O)(=O)N(CC)Cc3ccccc3)cc2)CC1 | i | i | i | 22.0 | i | i
OCC1(CCOc2ccccc2)CCN(CC2=Cc3cc(Cl)ccc3OC2)CC1 | i | i | 39 | i | i | i
COc1ccccc1-n1c(SCC(=O)Nc2cc(C)on2)nc2c([nH]c3ccccc32)c1=O | i | i | i | i | i | i
Cc1ccc(C(=O)Nc2ccccc2C(=O)N2CC(C)OC(C)C2)cc1 (centres undefined) | i | i | i | i | i | i
O=C(NC(=S)NCCC1=CCCCC1)c1cncc(Br)c1 | i | i | i | 15.8 | i | i
CCC(=O)Nc1nc(-c2ccc3c(c2)OCCO3)cs1 | i | i | i | i | i | i
Cc1ccc(C(C)C)c(OCCCn2ccnc2C)c1 | i | i | 100.5 | i | i | i
CC1C(=O)N(Cc2cn(Cc3ccco3)nn2)CCS(=O)(=O)N1Cc1ccc(-c2ccc(Cl)cc2)cc1 (centres undefined) | 28 | i | i | i | i | i
CC(=O)N1CCN(S(=O)(=O)c2cccc(C(=O)OCC(=O)NCc3ccccc3Cl)c2)CC1 | i | i | i | i | i | i
